Test [1] deals with TRPC4 beta (transient receptor potential cation channel C4), mouse. The experiment in a line: activators of mouse TRPC4 channel, confirmation, cell-based, Fluo4 calcium, HEK293 TRPC4beta/mu-opioid, duplicates, 10 µM (AID 2426;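 active means fluorescence ratio normalized to control raised more than 50% in primary screen plus both repeat runs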). The conditions noted are these: Fluo4 calcium fluorescence, at 10 µM; stronger effect = higher value.
The subject of test [2] is transient receptor potential cation channel C4 beta (TRPC4), mouse. Description: activators of mouse TRPC4 channel, confirmation, cell-based, second round, Fluo4, HEK293 TRPC4beta/mu-opioid, 1 µM (AID 2461). The conditions noted are these: Fluo4 calcium fluorescence, at 1 µM; stronger effect = higher value.
The test system of test [3] is TRPC4 (transient receptor potential cation channel C4 beta), mouse. The experiment in a line: positive allosteric modulators of mouse TRPC4, confirmation, cell-based, second round, Fluo-4, HEK293 TRPC4beta/mu-opioid, 1 µM (AID 2554;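 active means primary screen hit whose fluorescence ratio, in both repeats, exceeds the weak agonist control mean by 3 SD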). The conditions noted are these: DAMGO EC20, Fluo-4 calcium flux, at 1 µM; stronger effect = higher value. A general note: Calcium flux is commonly read through the fluorescence of an indicator in the cells.

The subject of test [4] is TRPC4 beta (transient receptor potential cation channel C4), mouse. Description: positive allosteric modulators of mouse TRPC4, confirmation, cell-based, Fluo-4, HEK293 TRPC4beta/mu-opioid (AID 2555;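 active means primary screen hit whose calcium fluorescence ratio, in both repeats, exceeds the weak agonist control mean by 3 SD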). The conditions noted are these: DAMGO EC20, Fluo-4 calcium flux, at 10 µM; stronger effect = higher value.
Test [5] deals with Short transient receptor potential channel 4 (Mus musculus) (UniProt Q9QUQ5). The experiment in a line: inhibitors of mouse TRPC4 channel, confirmation, cell-based, Fluo4, HEK293 TRPC4beta/mu-opioid (AID 2636;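 active means calcium signal cut by more than 3 SD below the full-agonist control yet still positive, in both repeats and the earlier primary screen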). The conditions noted are these: DAMGO, Fluo4 calcium flux, at 10 µM; stronger effect = higher value.
Test [6] has the same target. Description: inhibitors of mouse TRPC4 channel, confirmation, cell-based, second round, Fluo4, HEK293 TRPC4beta/mu-opioid, 1 µM (AID 2637;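 active means calcium signal ratio cut to more than 3 SD under the fully stimulated control mean yet still positive, in both repeats and the primary screen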). The note with it: Fluo4 calcium flux, DAMGO, at 1 µM; stronger effect = higher value.
Test [7] has the same target. Description: mouse TRPC4 channel activators, dose response, cell-based, HEK293 TRPC4/mu-opioid, Fluo-4 calcium (AID 434937;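 active means primary screen activator hit with a dose response curve and TRPC4 channel activation at any tested dose; inactive means no activation, no dose response, or not a primary hit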).
Test [8] has the same target. Description: TRPC4 positive allosteric modulators, dose response, cell-based, HEK293 TRPC4/mu-opioid, Fluo-4 calcium, EC20 DAMGO (AID 434941;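 active means earlier screen potentiator hit that boosts the TRPC4 ion channel at some dose, with a dose response; inactive means no potentiation, no dose response, or not a prior hit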;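 further: calcium entry triggered by an EC20 dose of DAMGO at the co-expressed mu-opioid receptor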).
Test [9] has the same target. The experiment in a line: mouse TRPC4 channel inhibitors, dose response, cell-based, HEK293 TRPC4/mu-opioid, Fluo-4 calcium (AID 434942;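 active means primary screen inhibitor hit that blocks the TRPC4 channel at some tested dose, yielding a dose curve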).
The target of test [10] is Short transient receptor potential channel 6 (Mus musculus) (UniProt Q61143). The experiment in a line: inhibition of mouse TRPC6 channel, confirmation, selectivity assay for TRPC4 inhibitor project, cell-based, HEK293, membrane potential dye, duplicate (AID 434948;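 active means active in primary screen and both duplicates, each dropping signal beyond three positive-control SD with fluorescence still positive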). The note with it: HEK293 TRPC6, membrane potential dye fluorescence, at 10 µM, stimulated with maximal-effect acetylcholine; stronger effect = higher value.

Test [11] shares this target. Description: activation of mouse TRPC6 channel, confirmation, selectivity assay for TRPC4 activator project, cell-based, HEK293, membrane potential dye, duplicate (AID 434950;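 active means membrane potential signal rise above negative control mean plus 3 SD in both duplicates, also active in the earlier TRPC4 screen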). The note with it: HEK293 TRPC6, membrane potential fluorescence, at 10 µM; stronger effect = higher value.
For test [12] the target is unchanged. The experiment in a line: TRPC6 potentiation by TRPC4 potentiator hits, confirmation, selectivity assay for TRPC4 potentiator project, HEK293 cells, membrane potential dye, duplicate (AID 434952;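 active means compound raising the membrane signal above positive-control mean plus 3 SD in both repeats, and a primary screen hit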). The note with it: HEK293 TRPC6, membrane potential dye fluorescence, at 10 µM, maximal acetylcholine added after compound; stronger effect = higher value.
Test [13] has as its target Short transient receptor potential channel 4 (Mus musculus) (UniProt Q9QUQ5). The experiment in a line: calcium flux activators in TRPC4/5HT1a cells, counter-screen for TRPC4 activator project, cell-based, second counter screen, HEK293 TRPC4/5HT1a, Fluo-4 (AID 434977;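 active means calcium signal rise above buffer-control mean plus 5 SD in both duplicates, and also a hit in the primary screen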). The note with it: Fluo-4 calcium flux, at 10 µM; stronger effect = higher value.
Test [14] is described as follows: calcium flux inhibitors in TRPC4/5HT1a cells, confirmation, counter-screen for TRPC4 inhibitor project, cell-based, second counter screen, HEK293 TRPC4/5HT1a, Fluo-4 (AID 434978;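 active means primary screen active whose calcium signal fell more than 3 SD beyond the full-serotonin control mean in both duplicate plates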;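 on outcome: serotonin given first at submaximal then at maximal dose after compound preincubation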). The conditions noted are these: Fluo-4 calcium flux, at 10 µM, serotonin added to trigger calcium flux; stronger effect = higher value.
Test [15] deals with TRPC4 (mouse), co-expressed with 5HT1a in HEK293. The experiment in a line: calcium flux potentiators in TRPC4/5HT1a cells, confirmation, counter-screen for TRPC4 potentiator project, cell-based, second counter screen, HEK293 TRPC4/5HT1a, Fluo-4 (AID 434979;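 active means signal rise over 3 SD above mean of control wells given weak agonist, in both repeats and first screen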). The note with it: Fluo-4 calcium flux, at 10 µM, serotonin added at its EC20 dose; stronger effect = higher value.
A short description of test [16]: calcium flux activation in mu-opioid HEK293 cells, confirmation, counter-screen for TRPC4 activator project, cell-based, HEK293 mu-opioid receptor line (AID 449723;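 active means hit in primary screen, with calcium signal over 5 SD above buffer well mean in both duplicates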;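 further: counter screen cells carry the mu-opioid receptor alone and lack TRPC4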). The conditions noted are these: Fluo-4 calcium fluorescence, at 10 µM; stronger effect = higher value.
The nature of test [17]: calcium flux enhancement in mu-opioid HEK293 cells, confirmation, counter-screen for TRPC4 allosteric potentiator project, cell-based, HEK293 mu-opioid receptor line (AID 449724;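 active means calcium signal rise more than 3 SD above the low-dose agonist control mean, in both duplicate plates and the primary screen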;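 further: HEK293 cells carrying mu-opioid receptor only with no TRPC4 channel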). The note with it: Fluo-4 calcium flux, at 10 µM, compound added before EC20 DAMGO stimulus; stronger effect = higher value.

For part of these data: Entries with a potency or affinity are not part of this list. Activity calls are given as the source filed them.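 How the source made its calls, unless noted: active means primary screen active and over 50% activation in each of two duplicate runs; inactive means the rest.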

Sequence of Short transient receptor potential channel 6 (Mus musculus) (Q61143 whole entry, looked up): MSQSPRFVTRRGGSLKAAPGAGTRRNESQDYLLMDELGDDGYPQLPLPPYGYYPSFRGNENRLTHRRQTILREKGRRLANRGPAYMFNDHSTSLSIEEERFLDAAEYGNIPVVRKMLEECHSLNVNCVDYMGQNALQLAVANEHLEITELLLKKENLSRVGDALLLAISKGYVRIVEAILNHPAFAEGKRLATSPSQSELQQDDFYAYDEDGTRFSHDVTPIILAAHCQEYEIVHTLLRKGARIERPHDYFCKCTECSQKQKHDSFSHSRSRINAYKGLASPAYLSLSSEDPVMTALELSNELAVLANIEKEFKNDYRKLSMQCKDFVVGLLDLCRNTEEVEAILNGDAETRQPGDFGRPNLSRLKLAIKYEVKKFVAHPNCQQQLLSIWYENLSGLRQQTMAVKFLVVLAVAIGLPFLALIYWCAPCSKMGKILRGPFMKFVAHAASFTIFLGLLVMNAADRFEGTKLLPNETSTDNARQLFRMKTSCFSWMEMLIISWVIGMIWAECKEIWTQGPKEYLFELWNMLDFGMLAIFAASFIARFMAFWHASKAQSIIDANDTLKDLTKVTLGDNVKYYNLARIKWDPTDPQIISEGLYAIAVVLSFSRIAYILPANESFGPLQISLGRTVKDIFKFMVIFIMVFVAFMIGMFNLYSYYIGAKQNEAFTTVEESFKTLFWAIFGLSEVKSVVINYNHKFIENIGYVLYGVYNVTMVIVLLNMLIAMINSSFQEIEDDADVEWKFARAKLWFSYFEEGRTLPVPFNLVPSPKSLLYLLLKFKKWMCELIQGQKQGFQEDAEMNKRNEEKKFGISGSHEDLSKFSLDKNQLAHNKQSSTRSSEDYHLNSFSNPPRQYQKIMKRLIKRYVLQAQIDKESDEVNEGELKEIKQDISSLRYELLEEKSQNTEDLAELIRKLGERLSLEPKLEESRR
Sequence of Short transient receptor potential channel 4 (Mus musculus) (Q9QUQ5 whole entry, looked up): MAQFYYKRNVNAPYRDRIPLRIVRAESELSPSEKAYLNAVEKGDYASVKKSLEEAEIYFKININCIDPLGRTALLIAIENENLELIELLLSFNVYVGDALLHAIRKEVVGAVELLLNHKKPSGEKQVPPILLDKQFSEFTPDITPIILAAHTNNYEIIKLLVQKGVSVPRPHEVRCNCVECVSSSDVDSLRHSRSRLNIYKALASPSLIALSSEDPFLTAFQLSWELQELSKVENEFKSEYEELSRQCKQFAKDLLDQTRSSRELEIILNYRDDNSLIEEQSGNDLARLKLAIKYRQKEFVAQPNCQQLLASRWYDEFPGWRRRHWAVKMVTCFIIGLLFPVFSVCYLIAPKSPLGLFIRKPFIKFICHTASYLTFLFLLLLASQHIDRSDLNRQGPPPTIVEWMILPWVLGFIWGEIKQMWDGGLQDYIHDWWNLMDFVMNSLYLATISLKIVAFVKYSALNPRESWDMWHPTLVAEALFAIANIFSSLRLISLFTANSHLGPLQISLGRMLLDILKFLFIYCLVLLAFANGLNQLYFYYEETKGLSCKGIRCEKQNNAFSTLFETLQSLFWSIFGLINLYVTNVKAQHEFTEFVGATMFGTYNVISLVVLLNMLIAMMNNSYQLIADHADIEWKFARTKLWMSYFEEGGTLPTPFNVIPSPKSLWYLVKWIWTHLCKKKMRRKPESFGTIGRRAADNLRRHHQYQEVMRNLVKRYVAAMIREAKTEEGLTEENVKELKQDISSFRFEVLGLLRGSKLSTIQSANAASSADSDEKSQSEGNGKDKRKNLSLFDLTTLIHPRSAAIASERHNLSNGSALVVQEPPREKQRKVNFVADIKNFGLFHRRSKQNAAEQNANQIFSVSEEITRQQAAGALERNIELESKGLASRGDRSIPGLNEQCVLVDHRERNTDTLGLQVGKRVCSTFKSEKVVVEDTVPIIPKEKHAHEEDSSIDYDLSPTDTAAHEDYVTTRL

`O=C(COc1ccccc1)NC1CCCCCCC1`: the result in [1], in test [2], in test [5], in test [6], in [7] and in test [8] was inactive. In addition, the outcome in test [9], in [10], in [11], in test [12], in [13] and in test [14] was inactive. In addition, the result in test [16] and in [17] was inactive. The potentiation was 9% (active) in [3], 33% (active) in test [4] and 40.7% (active) in test [15].
As to `Cc1cccc(Cn2c(=O)c3c(nc4n3CCCN4Cc3ccccc3)n(C)c2=O)c1`, the result in test [1], in [2], in [5], in test [6], in test [7] and in test [8] was inactive. The outcome in [9], in test [10], in test [11], in test [12], in test [13] and in [14] was inactive. Moreover, the outcome in test [16] and in test [17] was inactive. Also, the figures for the potentiation in test [3], in test [4] and in test [15] were 14% (active), 120% (active) and 75.2% (active), respectively.
In the case of `Oc1cccc(C(=S)N2CCN(Cc3ccccc3)CC2)c1`, the outcome in [1], in test [2], in test [3], in test [4], in test [5] and in test [6] was inactive. Besides, the outcome in [7], in [8], in test [9], in test [10], in [11] and in [12] was inactive. Moreover, the result in [13], in test [14], in test [15], in test [16] and in test [17] was inactive.
The inhibition is how much of the control response was suppressed. Turning to `c1ccc(-c2nc(NCc3cccnc3)c3ccccc3n2)cc1`, the outcome in test [1], in test [2], in [3], in test [4], in [6] and in test [7] was inactive. Besides, the result in test [8], in [9], in [10], in test [11], in test [12] and in test [13] was inactive. For the same compound, the result in [15], in test [16] and in [17] was inactive. Also, the inhibition was 89% (active) in test [5] and 36.3% (active) in test [14].
As for `CCN(CC)CCN(Cc1cc2cc3c(cc2[nH]c1=O)OCCO3)C(=O)NC1CCCCC1`, the result in test [1], in test [2], in [3], in test [4], in [5] and in test [6] was inactive. Moreover, the result in test [7], in test [8], in test [9], in test [10], in test [11] and in test [12] was inactive. In addition, the outcome in test [13], in test [14], in test [15], in test [16] and in test [17] was inactive.
With `Cc1ccc(CN(C(=O)c2cc(=O)c3cc(Cl)c(C)cc3o2)C2CCS(=O)(=O)C2)cc1` (stereo not given), the result in [1], in [2], in test [3], in test [4], in test [5] and in test [6] was inactive. Moreover, the result in test [7], in test [8], in test [9], in test [10], in test [11] and in test [12] was inactive. In addition, the outcome in [13], in test [14], in test [16] and in test [17] was inactive. Further, in test [15], the potentiation was 64% (active).
For the compound `COC(=O)c1ccc(NC(=O)CCN2CCN(Cc3ccccc3)CC2)cc1`, the result in test [1], in test [2], in test [4], in test [5], in test [6] and in test [7] was inactive. In addition, the result in test [8], in test [9], in test [10], in test [11], in test [12] and in test [13] was inactive. Besides, the result in [14], in test [16] and in test [17] was inactive. In addition, the potentiation in test [3] was 25% (active); in test [15], 12.9% (active).
With `COc1ccc(CN(C2CCCCC2C)S(=O)(=O)c2ccc(S(=O)(=O)N(C)C)cc2)cc1OC` (stereo not given), the result in test [1], in [2], in [3], in test [5], in test [6] and in test [7] was inactive. In addition, the outcome in [8], in [9], in [10], in test [11], in test [12] and in [13] was inactive. Also, the result in test [14], in test [16] and in test [17] was inactive. The potentiation is 12% (active) in test [4] and 5.84% (active) in [15].
Turning to `N=c1c(C(=O)NCC2CCCO2)cc2c(=O)n3ccccc3nc2n1Cc1ccc(Cl)cc1` (stereo not given), the outcome in test [1], in [2], in test [3], in test [5], in test [6] and in test [7] was inactive. The result in test [8], in test [9], in test [10], in test [11], in test [12] and in test [13] was inactive. For the same compound, the result in [14], in test [16] and in test [17] was inactive. Moreover, the potentiation in [4] is 57% (active); in test [15], 61% (active).
`Cn1c(CN2CCN(c3ccccc3NS(C)(=O)=O)CC2)nc2ccccc21`: the outcome in [1], in [2], in test [3], in test [4], in test [5] and in test [6] was inactive. Also, the outcome in [7], in test [8], in test [9], in [10], in [11] and in [12] was inactive. Further, the result in test [13], in [14], in [15], in [16] and in test [17] was inactive.
With `O=C(c1ccccc1)C1CCc2occc2C1=O` (stereo not given), the result in test [1], in test [2], in [3], in [4], in test [5] and in test [6] was inactive. The outcome in test [7], in [8], in [9], in test [10], in [11] and in [12] was inactive. Besides, the outcome in [13], in test [14], in test [15], in test [16] and in [17] was inactive.
Regarding `Cc1ccc(NS(=O)(=O)c2cc(N)ccc2Cl)c(C)c1`, the outcome in test [1], in [2], in test [3], in test [4], in test [5] and in test [6] was inactive. In addition, the outcome in test [7], in test [8], in test [9], in [10], in test [11] and in [12] was inactive. Moreover, the outcome in [13], in test [14], in [15], in test [16] and in test [17] was inactive.
Take `COC(=O)[C@@]12CCCCN1[C@H](c1ccc(-c3ccc(C(C)=O)cc3)cc1)[C@@H]1C(=O)N(C)C(=O)[C@@H]12`: the result in [1], in test [2], in test [3], in test [4], in test [5] and in test [6] was inactive. For the same compound, the outcome in test [7], in test [8], in test [9], in test [10], in test [11] and in [12] was inactive. In addition, the result in [13], in test [14], in test [15], in [16] and in [17] was inactive.
On to `O=C(COc1ccc(Br)cc1Cl)c1ccc[nH]1`, for which the result in test [1], in test [2], in test [3], in [4], in test [6] and in [7] was inactive. The outcome in test [8], in test [9], in [10], in [11], in test [12] and in [13] was inactive. Moreover, the outcome in [15], in test [16] and in test [17] was inactive. The inhibition in [5] was 89% (active); in [14] it was 43.7% (active).
For `CC(NC(=O)c1ccccc1NC(=O)CN1CCc2ccccc2C1)c1ccccc1` (stereo not given), the result in test [1], in test [2], in test [3], in [4], in test [5] and in [6] was inactive. In addition, the outcome in test [7], in [8], in test [9], in test [10], in test [11] and in test [12] was inactive. Also, the result in test [13], in [14], in test [16] and in [17] was inactive. Moreover, the potentiation in [15] was 20.3% (active).

Source of the values: PubChem BioAssay.
